Source: PubChem (National Center for Advancing Translational Sciences (NCATS))
Vaccinia mCherry – inhibitors of vaccinia virus infection (mCherry reporter signal); Vaccinia virus mCherry reporter infection, fluorescence; 310,000 tested, 0.63% active; Potency, µM (doses to about 36.5 µM), hits mostly inhibitors; calls by dose curve; tested in A549 cells; note: nearly all actives have a fitted effect of over 35% in size
HCV inh – HCV inhibition; Huh7.5.1 HCVcc-Cre infection, luciferase reporter, 44 h; Potency, µM (doses to about 41.8 µM), hits mostly inhibitors; 340,000 tested, 3.4% active
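Whole-lifecycle infectious HCVcc-Cre system; cells 1,000/well, compound then virus (~0.5 moi) added 4 h after plating, 44 h culture. Luciferase read 15 sec following 15 min substrate incubation, room temp.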
NS1 function inh – inhibitors of influenza NS1 protein function. 270,000 tested, 0.4% active. Potency, µM (highest dose often 46.1 µM); calls by dose curve; note: actives are rising curves; nearly all actives have a fitted effect of over 50% in size
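In this qHTS, NS1 from influenza A is expressed in budding yeast, where it slows growth. Cells are switched from glucose to 2% galactose medium (pH 6.0, -URA), treated with compound, and growth recovery is read at OD600.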
Pf growth 96h – P. falciparum growth inhibition at 96 hour, primary screen for plastid delayed-death inhibitors | AID 504834 | P. falciparum luciferase reporter growth, 96 h | 320,000 tested, 6.9% active | Potency, µM (highest dose often 28.7 µM), actives largely listed as inhibitors
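Delayed-death screen, second-generation endpoint: infected erythrocytes, 2% hematocrit, 0.05% parasitemia final; 96 hours at 37 C, 5% CO2; luciferase detection reagent; luminescence decrease equals reduced growth.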
Pf growth 48h – P. falciparum growth inhibition at 48 hours (one generation); Potency, µM (highest dose often 28.7 µM), actives largely listed as inhibitors; P. falciparum luciferase growth in erythrocytes, 48 h; AID 504832; 310,000 tested, 5.9% active
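Luciferase-expressing P. falciparum in infected erythrocytes (2% hematocrit, 0.1% parasitemia final) in RPMI 1640/0.5% Albumax were exposed to compound for 48 hours at 37 C, 5% CO2; growth read as luminescence.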
Vaccinia Venus – vaccinia inhibition (Venus reporter) | Potency, µM (series often up to 36.5 µM), most hits filed as inhibitors | Vaccinia virus Venus reporter expression, fluorescence | AID 720580 | 330,000 tested, 0.46% active; calls by dose curve; tested in A549 cells; note: nearly all actives have a fitted effect of over 30% in size
Numbers stand for hits; . = inactive; ? = inconclusive; / = no result given; [ ] = dose if it differs, or a comment. Rows were chosen to be rich in hits. Some 11% of all compounds tested hit in one or more screens of this group. Unless noted, calls come from the whole dose curve; as a rule, active = well fitted inhibition curve with a large enough effect; inconclusive = small, poorly fitted or top-dose-only effect, or another doubt; inactive = no such curve, though single readings can be large or run the other way.

SMILES | Vaccinia mCherry | HCV inh | NS1 function inh | Pf growth 96h | Pf growth 48h | Vaccinia Venus
Cc1ccc(C(=O)N/N=C\c2ccc[nH]2)cc1[N+](=O)[O-] | . | 4.5µM | . | . | . | .
CCCCOc1ccc(Cl)cc1CSc1n[nH]c(C)n1 | . | . | . | ? | ? | .
COc1ccccc1CCc1nnc(CCC(=O)NCC(C)Oc2cccnc2)o1 (stereo not given) | / | . | . | 17µM | . | /
COC(=O)CCC(NC(=O)c1cc(C)oc1C)C(=O)OC (stereo not given) | / | . | . | 10.4µM | . | .
CCC(=O)N1CCN(c2ccc(NC(=O)c3ccc4c(c3)OCO4)cc2)CC1 | . | . | . | / | / | .
CCC(=Nc1ccc(OC)cc1OC)c1c(O)[nH]c(=O)[nH]c1=O | . | . | . | .[5.75 µM] | ? | .
Nc1nc(N2CCN(C/C=C/c3ccccc3)CC2)nc2ccccc12 | . | . | . | . | 11.7µM | .
CC(C)(C)c1ccc(Oc2ccc(NC(=O)CCCC(=O)O)cn2)cc1 | .[7.34 µM] | . | . | . | . | .[7.34 µM]
CN(CCc1ccccn1)C(=O)CCC1CCCN(C(=O)c2ccsc2)C1 (stereo not given) | . | . | . | 10µM | . | .
CCc1cc(-c2nnn(CCC3COCCO3)c2CC)cc(CC)c1-c1cn(Cc2ccccc2)nn1 (stereo not given) | ? | / | / | / | / | .
Fc1cccc(Cl)c1CNn1cn[nH]c1=S | / | . | . | . | . | /
Cc1cc(=O)[nH]c2c(C)c(Cl)ccc12 | / | / | . | / | / | /
Cc1nn(C)c(Cl)c1NC(=O)OCc1ccc(Cl)cc1Cl | . | 10µM | . | . | . | .
CCCn1nc(C(=O)NNC(=O)Cc2ccc(S(=O)(=O)N3CCOCC3)s2)c2ccccc2c1=O | . | ? | / | ? | 12µM | .
O=C(NCc1ccc(F)cc1)C(c1ccccc1)N(CC1CCCO1)C(=O)Cn1nnc2ccccc21 (stereo not given) | / | . | . | ? | 8.28µM | /
COc1ccc(NS(=O)(=O)c2cccc(NC(=O)c3ccc(Cl)nc3)c2)cc1 | . | 2.8µM | . | ? | ? | ?
Cc1ccc(CNC(=O)C2=CCN(S(=O)(=O)c3ccc(C)cc3)CC2)cc1 | / | .[8.37 µM] | . | ? | . | /
O=C1c2ccccc2C(c2nnnn2-c2ccc3c(c2)OCCO3)N1Cc1cccnc1 (stereo not given) | . | / | / | / | / | .
CC(=O)NC1=NC(=O)/C(=C/c2cn(C(C)=O)nc2-c2ccccc2)S1 | / | . | / | . | . | /
O=C(CSc1nnc(-c2cnccn2)n1Cc1ccco1)c1ccc2ccccc2c1 | / | . | . | 10µM | . | /
CCOC(=O)/C=C1\SCC(=O)N1CC(=O)NCc1cccc(Cl)c1 | . | . | . | . | . | .
CCN(CC(=O)Nc1ccc(NC(C)=O)cc1)C(=O)/C=C/c1cn(Cc2ccccc2)nc1-c1cccnc1 | . | . | / | 10µM | ? | .
COc1cc(C2Nc3cccc4cccc(c34)N2)ccc1OC(C)=O | . | ? | ? | / | . | .
O=C1CC(Sc2nnc(-c3ccccc3O)o2)C(=O)N1c1ccccc1 (stereo not given) | . | . | . | . | . | .
Cc1c(C)n(C)c2ccc(C(=O)N3CCN(c4ccccc4)CC3)cc12 | . | . | . | ? | . | .
SMILES | Vaccinia mCherry | HCV inh | NS1 function inh | Pf growth 96h | Pf growth 48h | Vaccinia Venus
Cc1nc2c(sc3nc(N4CCOCC4)c4c(c32)CC(C)(C)OC4)c(-c2ccc(Cl)cc2)c1C(=O)O | / | 13µM | ? | 9.3µM | 13µM | /
Nc1nc2ccccc2n1CCOc1ccc(F)cc1 | / | . | . | 15µM | 8.3µM | /
CC1O[C@@H](OC2CC(O)[C@@]3(CO)C4C(O)C[C@@]5(C)C(C6=CC(=O)OC6)CC[C@]5(O)C4CC[C@]3(O)C2)C(O)C(O)C1O (stereo not given in full) | 0.316µM | / | / | / | / | 0.282µM
CCOC(=O)N1CCN(C(=O)CS(=O)(=O)Cc2nc(-c3ccccc3F)oc2C)CC1 | . | . | . | . | . | .
NS(=O)(=O)c1ccc(NC2=CC(c3ccc([N+](=O)[O-])cc3)N(c3ccc(S(N)(=O)=O)cc3)C2=O)cc1 (stereo not given) | / | . | . | . | ? | /
O=C(COc1ccccc1)N1CCN(CC(O)COc2ccccc2)CC1 (stereo not given) | / | . | . | 15µM | . | /
CC(=O)Nc1cccc(C(=O)N(Cc2ccccc2)Cc2ccccc2)c1 | / | . | . | . | . | /
Cn1c(C(=O)NCc2ccccc2F)cc2oc3ccccc3c21 | ? | / | / | / | / | .
Cc1cc(NC(=O)CSc2nnc(-c3ccc(O)cc3)o2)no1 | / | . | . | ? | 6.6µM | /
O=c1c(Cl)nc2cc(Cl)ccc2n1CCNc1ncc(C(F)(F)F)cc1Cl | . | . | . | ? | 13µM | .
CCn1c(=O)n(CC)c2cc(N3CCCC3)c(NC(=O)c3ccccc3F)cc21 | ? | 12.6µM | . | 1.31µM | ? | .
COc1cccc(CNC(=O)c2cc(S(=O)(=O)N3CCCC3)cn2C)c1 | . | . | . | 11.7µM | 13.1µM | .
O=C(Nc1nnc(S(=O)(=O)N2CCCc3ccccc32)s1)c1ccccc1Cl | . | / | / | / | / | .
COC(=O)CCC(=O)OC1(C)C(=O)C=C2C=C(C3CC3)N(c3ccccc3)C=C2C1=O (stereo not given) | . | .[8.37 µM] | . | ? | ? | .
Cc1ccc(NC(=O)c2cc(C(C)(C)C)nn2Cc2ccccc2)cc1 | . | ? | . | 9.3µM | 8.3µM | .
CCOC(=O)c1cc(N2CCCCC2)nc2ccccc12 | . | . | / | / | / | .
CCN1C(=S)N[C@@H](CCc2ccccc2)C(C(=O)OC)=C1C | . | . | . | 9.3µM | ? | .
Cc1ccc(SCc2cc(=O)[nH]c(Nc3nc(C)c4ccccc4n3)n2)cc1 | . | ? | . | . | . | .
CCC(C)(C)n1nnnc1CN(Cc1ccc(Cl)cc1)Cc1ccco1 | . | ? | . | ? | 10µM | .
COc1ccccc1N1CCN(c2nc(-c3ccccc3)cc(C(F)(F)F)n2)CC1 | / | ? | . | ? | . | /
O=C(CCSCCc1ccccn1)Nc1ccc(Cc2ccncc2)cc1 | . | . | / | 12µM | ? | .
